A selection: hits, their analogues and other compounds. The true share with any hit is near 6%.
D3 ag – activates the human D3 dopamine receptor; P35462; actives 0.58% (n = 410,000); D3R DiscoveRx beta-arrestin cells, luminescence, 90 min; max activation, %; in the data active means max activation above about 30%; further: 0% is about no effect
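Agonist-mode cell screen: cells plated at 1500/well and incubated overnight at 37 °C, then exposed to library compounds for 90 min at 37 °C. Detection reagent was added for 30–60 min at room temperature, and luminescence was read.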
Chronic BCR inh – chronic active BCR signaling inhibition | Potency, µM (doses to about 46.1 µM), inactives show at the highest dose activity change, negative = inhibition, actives largely listed as inhibitors | AID 493014 | ABC-DLBCL IkBa-CBG/CBR reporter, luminescence ratio, 4 h | actives 0.05% (n = 340,000); active means well fitted inhibition curve with a large enough effect in the signal ratio, with a control signal flat, not every such curve was filed as active; inconclusive means small, poorly fitted or top-dose-only effect, or effect the other way, or a change in a side signal; the % refers to the signal ratio;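 further: potency means the concentration at half of the fitted maximal effect; plate controls were basal doxycycline-induced cells for no effect and cells given 10 µM MG132 for full effect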
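Compounds up to 46 uM were incubated four hours with TMD8 cells whose green CBG68 luciferase is fused to IkappaBalpha; red CBR luminescence normalised the signal, and concentration-effect curves were fitted to fusion, red and ratio data.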
D1 PAM – potentiators of human D1 dopamine receptor; potentiation, % at 10 µM; actives 0.036% (n = 360,000); HEK293 TREx D1 cells, calcium flux, dopamine EC20 potentiation; in the data active means potentiation above about 30%; further: 0% is about no effect
Target sequence (P21728 whole entry, looked up): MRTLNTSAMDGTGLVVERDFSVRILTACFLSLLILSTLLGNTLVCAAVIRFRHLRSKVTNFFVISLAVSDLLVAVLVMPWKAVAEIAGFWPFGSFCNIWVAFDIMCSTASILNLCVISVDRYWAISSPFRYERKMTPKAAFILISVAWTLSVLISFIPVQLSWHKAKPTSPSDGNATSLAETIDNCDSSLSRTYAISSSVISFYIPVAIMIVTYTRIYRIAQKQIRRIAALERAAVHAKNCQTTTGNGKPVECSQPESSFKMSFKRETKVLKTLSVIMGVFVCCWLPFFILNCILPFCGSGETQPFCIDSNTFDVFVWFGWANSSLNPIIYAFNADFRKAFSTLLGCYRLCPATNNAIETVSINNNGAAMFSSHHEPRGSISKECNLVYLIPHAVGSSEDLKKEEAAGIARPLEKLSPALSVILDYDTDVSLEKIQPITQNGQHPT
D1 antag – human D1 dopamine receptor antagonism. activity change, negative = inhibition, % at 10 µM. P21728. HEK293 TREx D1 cells, calcium flux, dopamine EC80; stronger effect = lower value. actives 3.2% (n = 360,000); in the data active means activity change below about -30%; further: on the % scale 0 is the no-effect control and ±100 the full control effect
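Tetracycline-induced HEK293 T-REx cells with force-coupled D1 receptor were loaded with a no-wash calcium dye. Compound was added after a 10 s baseline and read kinetically for 180 s; EC80 dopamine was then added and calcium flux followed another 180 s.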
DRD3 antagonist – blocks the human D3 dopamine receptor | AID 652054 | max response, negative = inhibition, % | D3R cells, DiscoveRx beta-arrestin luminescence, antagonist mode; stronger effect = lower value | P35462 | actives 2.5% (n = 360,000); in the data active means max response below about -50%; inconclusive means no clear call, values can overlap the other calls; further: on the % scale 0 is the no-effect control and ±100 the full control effect
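Cells plated overnight at 1500 cells/well, then exposed to library compounds with dopamine controls for 90 minutes at 37 degrees C. DiscoveRx reagent added for 30–60 minutes at room temperature; luminescence read, quantitative HTS format.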
D1 ag – activates the human D1 dopamine receptor; P21728; HEK293 T-REx D1 cells, calcium flux, agonist mode; activation, % at 2 µM; actives 1% (n = 360,000); AID 504660; in the data active means activation above about 30%; further: 0% is about no effect
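Tetracycline-induced HEK293 TREx D1 cells, force-coupled to calcium signalling, were dye-loaded with a no-wash calcium kit. Compound was pin-added after a 10 s baseline. Fluorescence was read kinetically at 1 cycle/s for 180 s, with calcium rises flagged as agonism.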
The depositor's hits bear a star; ? = inconclusive; · = no result shown.

SMILES	D3 ag	Chronic BCR inh	D1 PAM	D1 antag	DRD3 antagonist	D1 ag
CN1CC[C@]23c4c5ccc(O)c4O[C@H]2[C@@H](O)CC[C@H]3[C@H]1C5	0	·	·	·	·	·
CCOc1ccc(N2C(=O)NC(=O)/C(=C\c3ccccc3[N+](=O)[O-])C2=O)cc1	9	7%	5	-46*	25	1
COCCCn1c(N)c(C(=O)OC(C)COC)c2nc3ccccc3nc21 (stereo not given)	4	15%	-4	-32*	46	0
CC1=NN(c2ccccc2)C(=O)C1/C=C1/C(=O)NC(=O)N(c2cc(C)cc(C)c2)C1=O (stereo not given)	-10	16%	-1	-37*	1	5
Oc1ccc(CCN2CCCCC2)cc1	-11	·	·	·	-2	·
C[C@]12C=CC(=O)C=C1CC[C@@H]1[C@@H]2CC[C@]2(C)OC(=O)CC[C@@H]12	-7	·	·	·	·	·
CCCCOCCCn1c(N)c(C(=O)OC(C)COC)c2nc3ccccc3nc21 (stereo not given)	0	1%	-6	-8	-20	-1
NCCc1ccc(O)cc1	32*	10%	-4	0	3	2
COc1ccccc1-n1c(/C=C/c2ccc(O)cc2)nc2ccccc2c1=O	2	5%	0	-30*	8	2
Cc1ccc(-n2c(O)c(C=NCc3ccccn3)c(=O)[nH]c2=S)cc1	6	-6%	-2	2	23	1
CC(C)(C)CC(C)(C)c1ccc(O)cc1	7	·	·	·	·	·
CCn1ccnc1CN1CCCC(C(=O)c2cc(Cl)ccc2OC)C1 (stereo not given)	-13	8%	1	-13	-27	2
CCOc1ccccc1CN1CCCC(C(=O)Nc2cccc(-n3cccn3)c2)C1 (stereo not given)	-15	?	-12	-64*	-13	49*
O=c1[nH]c(=S)n(-c2ccccc2)c(O)c1C=NCc1ccccn1	9	-1%	-1	-44*	-13	3
OCCN1CCN(CCCN2c3ccccc3Sc3ccc(C(F)(F)F)cc32)CC1	-86	?	·	-106*	-96*	38*
FC(F)(F)c1ccc2c(c1)N(CCCN1CCN(CCCl)CC1)c1ccccc1S2	-18	?	-4	·	-78*	10
COc1cccc(CNC(=O)Cn2c(=O)oc3cc(S(=O)(=O)N4CCCCCC4)ccc32)c1	-13	?	-2	-13	·	8
COc1ccccc1/C=C1\SC(=S)N(CCC(=O)NCCc2ccc(O)cc2)C1=O	4	?	3	3	-13	0
COc1cc(/C=C/c2nc3ccccc3c(=O)n2-c2ccccc2O)ccc1O	12	?	-5	4	3	49*
COc1ccc2c3c1O[C@H]1[C@@H](O)C=C[C@H]4[C@@H](C2)N(C)CC[C@@]341	-4	·	·	·	·	·
NCC(O)c1cc(O)c(O)cc1F (stereo not given)	176*	0%	-6	-85*	22	37*
COC1=CC(=O)[C@]2(C=C1OC)OC[C@@H]1Oc3c(ccc4c3C=CC(C)(C)O4)C(=O)[C@@H]12	70*	-2%	·	·	61	·
O=c1c2ccccc2nc(/C=C/c2cc(Br)ccc2O)n1CCCO	1	?	7	3	13	8
COc1ccccc1/C=C/C=C(\C#N)C(=O)NC(C)c1ccccc1 (stereo not given)	-10	?	-1	2	-18	3
CCC1(c2ccccc2)CCC(=O)NC1=O (stereo not given)	7	·	·	·	·	·
CNC(=O)c1cccn(Cc2cc(C(F)(F)F)cc(C(F)(F)F)c2)c1=O	7	-7%	-1	1	15	30*
CC(C)NC(C)Cc1ccc(I)cc1 (stereo not given)	-21	0%	-4	3	-89*	11
CC(C)(O)C(Cl)(Cl)Cl	3	·	·	·	·	·
CC(Cc1ccccc1)NC(=O)NC(C)Cc1ccccc1 (stereo not given)	6	12%	3	4	-26	-1
